Source: the supplement of paper PMC7411640
Structures can show the parent of a compound that is named as a salt.

These compounds were tested on MDA-MB-468 (assay: phospho-S6 immunofluorescence (DAPI-normalised), per-plate z-score; higher = higher phospho-S6 signal (less pathway suppression)). Details: co-treatment: lapatinib 1 uM; 24 h.
Procedure: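 GPCR-targeted compound library (MedChemExpress HY-L006) tested on MDA-MB-468 PTEN-null TNBC cells in 384-well plates at 0.1, 1 or 10 uM, combined with vehicle, GDC0941 450 nM or lapatinib 1 uM, for 24 h. Phospho-S6 (S240/244) immunofluorescence normalised to DAPI and expressed as a per-plate z-score; values are the mean of biological triplicates.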

Compound | phospho-S6 immunofluorescence (z-score)
O=C(O)CC1CCC2(CC1)CCN(c1cc(OC(F)(F)F)ccc1Cl)CC2 (compound 10 µM) | 0.11
CC[C@H](C)[C@@H]1NC(=O)[C@H](Cc2ccc(O)cc2)NC(=O)[C@@H](N)CSSC[C@@H](C(=O)N2CCC[C@H]2C(=O)N[C@@H](CC(C)C)C(=O)NCC(N)=O)NC(=O)[C@H](CC(N)=O)NC(=O)[C@H](CCC(N)=O)NC1=O [Oxytocin (acetate)] (compound 10 µM) | -0.07
COc1cc(C(=O)N(CCCc2ccccc2)Cc2ccc(CC(=O)O)cc2)cc(OC)c1C (compound 10 µM) | 0.49
CN(C)C(=O)C(CCN1CCC(O)(c2ccc(Cl)cc2)CC1)(c1ccccc1)c1ccccc1 [Loperamide (hydrochloride)] (compound 10 µM) | -3.22
O=c1ccc2ccc(OCCCCN3CCN(c4cccc5sccc45)CC3)cc2[nH]1 [Brexpiprazole] (compound 10 µM) | -6.92
Cc1cccc(C#Cc2ccccc2)n1 [MPEP (Hydrochloride)] (compound 10 µM) | 0.68
CC(C)c1cc(-c2ccc(F)c3ccccc23)nc(N)n1 (compound 10 µM) | 1.27
OCC1OC(n2cnc3c(NCCc4ccccc4)ncnc32)C(O)C1O (centres undefined) [N6-(2-Phenylethyl)adenosine] (compound 10 µM) | 1.11
CC(=O)OCC(=O)[C@@]1(O)[C@H](C)C[C@H]2[C@@H]3CCC4=CC(=O)C=C[C@]4(C)[C@@]3(F)[C@@H](O)C[C@@]21C [Dexamethasone (acetate)] (compound 10 µM) | 0.45
